CHT allo act: allosterically activates the human high affinity choline transporter | actives 0.49% (n = 310,000) | B-score at 10 µM | CHT-expressing cells, membrane potential dye, choline EC20; hits give high values; LV-AA mutant CHT in HEK293 cells | Q9GZV3;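 active means initial fluorescence not abnormally high and integrated response B-score, plate-corrected, over 3 SD above library mean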
ANO1 block: inhibitors of mouse TMEM16A calcium-activated chloride channel; Q8BHY3; HEK293 TMEM16A/YFP iodide influx fluorescence, ionomycin; normalized B-score (activity score, 25-100; higher = stronger inhibition) at 10 µM; actives 1.2% (n = 310,000);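 active means ratio plate-corrected score three or more library SD toward inhibition, starting fluorescence score within five deviations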;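 further: score derived from kinetic fluorescence span divided by baseline fluorescence per well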
TMEM16A act: activators or potentiators of mouse TMEM16A chloride channel; Q8BHY3; HEK293 TMEM16A/YFP-H148Q/I152L, iodide quench fluorescence; hits give low values; B-score at 10 µM; actives 0.3% (n = 340,000); AID 623877;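 active means fluorescence-ratio B-score plate-corrected deviation score at least 3 library SD below zero, with starting fluorescence score within 5 deviations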;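 further: channel opened by trigger with iodide after compound preincubation; score built on the fluorescence ratio of max minus min over baseline; more negative score means more quench and so TMEM16A activation or potentiation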
CHT block: inhibitors of human choline transporter CHT. Q9GZV3. CHT-expressing cells, membrane potential dye, choline response; hits give low values. B-score at 10 µM. actives 0.86% (n = 310,000);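 active means B-score over 3 SD under the library average, and starting fluorescence ratio not unusually high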;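 further: choline stimulus applied at its EC90 after an EC20 pre-addition; B-score computed on integrated fluorescence ratio after choline addition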
CHT inh conf: confirmation of human choline transporter CHT inhibitors | shares compounds with CHT block | CHT-expressing cells, choline membrane potential dye; LV-to-AA substituted CHT, HEK293 cells | CHT activity remaining % of control (hits give low values), % at 10 µM | actives 70% (n = 2,400) | AID 493221;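 active means choline transporter activity left, mean of duplicates at 10 µM, below buffer-only control mean minus 3 SD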;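 further: depolarization triggered by choline at its EC90 following an EC20 pre-addition; 0% = hemicholinium-3 full block and 100% = buffer-only control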
HEK293 CHT ctr: counter-screen for CHT inhibitors: effect in parental HEK293 cells; shares compounds with CHT block; membrane potential dye, choline response; active = decrease or increase beyond buffer ±3SD; membrane potential ratio readout (active if shifted either direction beyond buffer ±3SD; no single direction) at 10 µM; actives 4% (n = 2,400); AID 493222;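 further: parental cells lack the transporter so any hit is non-specific; ratio is peak minus trough fluorescence over baseline after EC90 choline challenge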
Starred values were filed as active, the others as inactive; i = inactive; x = no result shown. Only some compounds are listed: those with a hit (about 2.4% of all), similar ones and a draw of the others.

SMILES | CHT allo act | ANO1 block | TMEM16A act | CHT block | CHT inh conf | HEK293 CHT ctr
O=C(Nc1nc2c(Cl)cccc2s1)C1CC1 | i | i | i | i | x | x
COc1cc2c(cc1OC)-c1cc(N3CCCc4ccccc43)nc(=O)n1CC2 | i | i | i | -6.32* | 69.7%* | i
CN1CCN(c2ccc([N+](=O)[O-])cc2C(=O)c2ccc(Cl)cc2)CC1 | i | i | i | -4.99* | 67.8%* | i
COc1ccc(C2CC(C(F)(F)F)n3nc(C(=O)O)c(Cl)c3N2)cc1OC (stereo not given) | i | i | i | i | x | x
O=C1CC2C(=O)NCCN2C(=NC(=O)c2ccccc2)N1 (stereo not given) | i | i | i | i | x | x
O=C1Cc2ccccc2C(=O)N1c1ccc(F)cc1Cl | i | i | i | i | x | x
CC(C)CCC(CCNCc1ccccn1)c1ccc2c(c1)OCO2 (stereo not given) | i | i | i | i | x | x
Cc1ccc(CS(=O)Cc2ccc(C(=O)NC3CCCCCC3)o2)cc1 (stereo not given) | i | i | i | -9.45* | 36.2%* | i
COc1ccc(-c2sc(Nc3ccc(F)c(F)c3F)nc2CCC(=O)NN)cc1 | i | i | i | -5.16* | i | i
COC(=O)c1ccccc1NC(=O)c1cc(-c2ccc(O)cc2)on1 | i | i | i | i | x | x
COc1cc2c(cc1OC)-c1cc(NC3CCCCCC3)nc(=O)n1CC2 | i | i | i | -5.13* | 22.5%* | i
COC(=O)C(C)Sc1nc2c(c(=O)[nH]c(=O)n2C)n1CCC(C)C (stereo not given) | i | i | x | -5.09* | 39.7%* | i
COc1ccc(NS(=O)(=O)c2ccc(C)c(C(=O)OC(C)C(=O)N3CCOCC3)c2)cc1 (stereo not given) | i | i | i | i | x | x
O=C(Nc1cccc(C(F)(F)F)c1)C1CCN(S(=O)(=O)c2cccnc2)CC1 | i | i | i | -5.37* | 55.2%* | i
CN1C(=O)CC(c2ccccc2)CC1=O | i | i | i | -13.1* | i | i
CN1CCN(C(=S)c2ccc(OCC(=O)Nc3cccc(C(F)(F)F)c3)cc2)CC1 | i | i | i | -6.23* | i | i
Cc1cccc(N=Cc2c(O)cc(C)oc2=O)c1 | i | i | i | i | x | x
CN(/N=C/c1cc(Cl)cc(Cl)c1O)C(=S)NC(C)(C)C | i | 100* | i | -5.44* | 67.7%* | i
CN(CCNC(=O)CN1CCN(Cc2ccccc2Cl)C1=O)Cc1ccccc1 | i | i | i | -6.47* | 42.6%* | i
CCOC(=O)/C(C#N)=C\c1cc(OC)c(OC)cc1[N+](=O)[O-] | i | i | i | i | x | x
O=C(NCc1ccc(Cl)cc1)C1CCN(C(=O)c2ccco2)CC1 | i | i | i | i | x | x
Cc1ccc(-c2nc(CN(C)Cc3ccc4nccnc4c3)c(C)o2)s1 | i | i | i | -5.16* | i | i
CC(C)(C)n1nnnc1C(c1ccc(C(F)(F)F)cc1)N(Cc1ccccc1)Cc1ccco1 (stereo not given) | i | i | i | i | x | x
O=C(Cn1nnc2c(sc3nc4c(c(-c5ccccc5)c32)CCC4)c1=O)c1ccccc1 | i | i | i | i | x | x
CC(C)(C)Nc1nc2cc([N+](=O)[O-])ccc2o1 | i | i | i | i | x | x
COc1ccc(NC(=O)CC2Nc3cccc4cccc(c34)NC2=O)cc1 (stereo not given) | i | i | i | i | x | x
COCCCn1c(=S)[nH]c2sc3c(c2c1=O)CCCC3 | i | i | i | i | x | x
Cc1ccsc1CNC12CC3CC(CC(C3)C1)C2 | i | i | i | -6.55* | 13.8%* | -13.5*
N#CC1=C2SC=C(c3ccc(Br)cc3)N2CCCC1=O | i | i | i | i | x | x
O=C1CC(c2ccccc2)CC(=O)C1CS(=O)(=O)c1ccccc1 (stereo not given) | i | i | i | i | x | x

Assay outcomes (PubChem)
